KAT2A inh: blocks human GCN5L2 histone acetyltransferase; Q92830; GCN5L2 HAT assay, ThioGlo1 CoA-SH fluorescence; Potency, µM (highest dose often 58.9 µM), hits mostly inhibitors; 0.21% of 390,000 active; AID 504327
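Free CoA generated was detected with ThioGlo1 (50uM) fluorescence at Ex340nm/Em540nm, read immediately and after 20 min at room temperature. Enzyme, 20 nM in HEPES pH 7.5 buffer, saw compounds 15 min before adding 75uM H3(1-25) peptide and 70uM acetyl-CoA.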
VDR inh: blocks the human vitamin D receptor. P11473. AID 504847. 0.93% of 400,000 active. VDR-SRC2-3 peptide fluorescence polarization, 2 h. Potency, µM, actives largely listed as inhibitors
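Inhibition of the VDR/SRC2-3 peptide interaction is quantified by fluorescence polarization. Compounds (23 nl, pintool) incubate with the reagents for 2 hours at ambient room temperature.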
ALOX12 inh: ALOX12 (human) lipoxygenase inhibition; purified 12hLO, xylenol orange hydroperoxide absorbance; 1.1% of 580,000 active; P18054; Potency, µM (series often up to 108 µM), actives largely listed as inhibitors
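Purified human 12hLO (150 nM final) in 25 mM Hepes, 0.01% Triton X-100, pH 7.0 was preincubated 15 min at room temperature with compound. Then 40 uM arachidonic acid was added, 30 min. Hydroperoxide was read by Fe-XO absorbance ratio 573/405 nm.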
PLK1 PBD inh: PLK1 (human) polo-box domain binding inhibition. P53350. Plk1 PBD binding of FITC phosphopeptide, fluorescence polarization. Potency, µM, hits mostly inhibitors. 2.8% of 360,000 active; also: series mostly up to about 57 µM; nearly all actives have a fitted effect of over 65% in size
Target sequence (P53350 whole entry, looked up, the tested form may be a part): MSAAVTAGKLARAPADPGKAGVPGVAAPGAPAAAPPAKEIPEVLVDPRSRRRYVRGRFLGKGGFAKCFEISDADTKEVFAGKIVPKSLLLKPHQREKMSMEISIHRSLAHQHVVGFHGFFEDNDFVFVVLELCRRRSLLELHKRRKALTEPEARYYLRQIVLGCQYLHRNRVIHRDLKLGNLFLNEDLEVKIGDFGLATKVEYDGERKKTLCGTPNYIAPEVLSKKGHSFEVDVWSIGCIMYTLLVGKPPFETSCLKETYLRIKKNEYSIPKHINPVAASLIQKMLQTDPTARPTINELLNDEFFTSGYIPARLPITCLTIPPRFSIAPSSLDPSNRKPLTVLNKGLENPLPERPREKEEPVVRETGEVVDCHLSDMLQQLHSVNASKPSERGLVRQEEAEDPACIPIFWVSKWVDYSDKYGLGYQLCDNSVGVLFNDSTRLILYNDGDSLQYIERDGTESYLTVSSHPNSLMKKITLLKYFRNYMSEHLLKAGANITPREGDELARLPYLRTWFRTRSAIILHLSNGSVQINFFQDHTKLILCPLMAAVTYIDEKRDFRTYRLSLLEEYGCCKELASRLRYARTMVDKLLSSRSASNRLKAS
TbPYK confirm: Trypanosoma brucei pyruvate kinase inhibition, cherry-pick confirmation; shares compounds with PLK1 PBD inh; recombinant TbPYK, Kinase-Glo ATP luminescence; Potency, µM (highest dose often 76.9 µM), hits mostly inhibitors; 67% of 890 active; also: nearly all actives have a fitted effect of over 70% in size
TbPYK ADP-Glo: inhibits T. brucei pyruvate kinase in orthogonal ADP-Glo assay. 62% of 890 active. Potency, µM (doses to about 76.9 µM), usual class: inhibitors. shares compounds with PLK1 PBD inh. recombinant TbPYK, ADP-Glo luminescence, 60 min. AID 720584; also: nearly all actives have a fitted effect of over 75% in size
Hits are given with their value. Hits are enriched below; roughly 3% of the tested compounds scored in any of these assays. Calls follow the shape of the dose curve; as a rule, active = well fitted curve in the direction sought with a large enough effect; inconclusive = small, poorly fitted or top-dose-only effect, or another doubt; inactive = no such curve, though single readings can be large; an effect the other way counts as inactive or inconclusive.

Results for O=C(c1ccc2c(c1)OCO2)N1[C@H]2CC[C@@H]1c1cnc(-c3ccccc3)nc1C2 ?
ALOX12 inh: inactive

Results for COc1ccc(-c2c(C#N)c(N)nc3c2c(=O)nc2sccn23)cc1OC ?
ALOX12 inh: inactive

How did COC1CC(C)C(OC)c2cc(O)cc(c2O)NC(=O)C(C)=CC=CC(C)C(OC(N)=O)C(C)=CC(C)C1OC (centres undefined) do in these assays?
VDR inh: inconclusive; ALOX12 inh: inactive; PLK1 PBD inh: 19µM; TbPYK confirm: inconclusive; TbPYK ADP-Glo: 13µM

How did O=C(O)CCn1cc(C=C2C(=O)NC(=O)NC2=O)c(-c2ccc(Br)cc2)n1 do in these assays?
KAT2A inh: inactive; VDR inh: inactive; ALOX12 inh: inconclusive; PLK1 PBD inh: 2.7µM; TbPYK confirm: 14µM; TbPYK ADP-Glo: 28µM

Results for Cc1ccc(N2C(=O)NC(=O)/C(=C/c3ccoc3)C2=O)cc1 ?
KAT2A inh: inactive; VDR inh: inactive; ALOX12 inh: inconclusive; PLK1 PBD inh: 2.7µM; TbPYK confirm: inconclusive; TbPYK ADP-Glo: inactive

What do the screens show for `O=C1NC(=O)C(=Cc2ccsc2)C(=O)N1`?
KAT2A inh: inactive; VDR inh: inactive; ALOX12 inh: inconclusive; PLK1 PBD inh: 6.7µM; TbPYK confirm: 14.1µM; TbPYK ADP-Glo: inconclusive

What do the screens show for `CN(C)c1ccc(C=C2C(=O)NC(=O)NC2=O)cc1[N+](=O)[O-]`?
KAT2A inh: inactive; VDR inh: inactive; ALOX12 inh: inconclusive; PLK1 PBD inh: 7.5µM; TbPYK confirm: 16µM; TbPYK ADP-Glo: 32µM

Results for O=C(O)c1cc(Cl)c(O)c(Cl)c1 ?
ALOX12 inh: inactive

What do the screens show for `c1ccc(CN2C[C@H](c3ccc4c(c3)OCO4)[C@@H]3[C@H]2C2CCN3CC2)nc1`?
ALOX12 inh: inactive

Results for CCC(=O)N1[C@H]2CC[C@@H]1c1cnc(-c3ccccc3)nc1C2 ?
ALOX12 inh: inactive

How did C(=NC12CN3CN(CN(C3)C1)C2)c1cccs1 do in these assays?
KAT2A inh: inactive; VDR inh: inactive; ALOX12 inh: inactive; PLK1 PBD inh: inactive
